Experimental data: PubChem BioAssay (NCATS)
Inconclusive results are not listed. Calls of active or inactive are those of the source. Unless noted, calls follow the shape of the dose curve; as a rule, active = well fitted curve in the direction sought with a large enough effect; inconclusive = small, poorly fitted or top-dose-only effect, or another doubt; inactive = no such curve, though single readings can be large; an effect the other way counts as inactive or inconclusive.

Assays:
[1] = Cell Viability - LYMP2-020 (AID 986); also: series mostly up to about 92 µM; nearly all actives have a fitted effect of over 55% in size
Procedure, shortened: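 Human lymphoblastoid cells, 2500/well, were pre-incubated 5 hr at 37 C, then exposed to compounds for 24 hr at 37 C in complete medium. Intracellular ATP was read by CellTiter-Glo luminescence, and AC50 was derived by Hill fitting of concentration-response data.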

[2] = Cell Viability - LYMP2-022 (AID 987); also: nearly all actives have a fitted effect of over 55% in size
Procedure, shortened: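 Human lymphoblastoid cells, 2500/well, preincubated 5 hr at 37 C, then exposed to compounds over a concentration range for 24 hr at 37 C in complete medium. Viability read as intracellular ATP by CellTiter-Glo luminescence after 30 min at room temperature; AC50 from Hill fits.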

[3] = Cell Viability - LYMP2-024 (AID 988); also: nearly all actives have a fitted effect of over 60% in size
Procedure, shortened: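 Human lymphoblastoid cells (2500/well) in complete medium were preincubated 5 hr at 37 C, then exposed to compounds for 24 hr at 37 C. Intracellular ATP was read by CellTiter-Glo luminescence; AC50 from Hill-equation fits of concentration-response data.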

[4] = Cell Viability - LYMP2-026 (AID 989); also: nearly all actives have a fitted effect of over 50% in size
Procedure, shortened: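 Human lymphoblastoid cells (2500/well) in complete medium were preincubated 5 hr at 37 C, then exposed to compounds for 24 hr at 37 C. Cellular ATP was read by CellTiter-Glo luminescence; AC50 from Hill-equation fits of concentration-response data.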

[5] = Cell Viability - LYMP1-002 - Assay at 24 hr (AID 993)
Procedure, shortened: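 Human lymphoblastoid LYMP1-002 cells, 2500/well in complete medium, were treated with compounds for 24 h at 37 C; intracellular ATP was read by CellTiter-Glo luminescence. AC50 values came from Hill-equation fits of qHTS concentration-response data.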

[6] = Cell Viability - LYMP1-002 - Assay at 40 hr (AID 994); also: nearly all actives have a fitted effect of over 60% in size
Procedure, shortened: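 Human lymphoblastoid cells, 2500/well in complete medium, were preincubated 5 hr at 37 C, then exposed to compounds for 40 hr at 37 C. Intracellular ATP was read by CellTiter-Glo luminescence after 30 min at room temperature; AC50 from Hill-equation fits.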

[7] = target: Alpha-galactosidase A (Homo sapiens) (UniProt P06280); test: Counterscreen for Glucocerebrosidase Inhibitors: qHTS Assay for Human alpha-Galactosidase at pH 4.5 (AID 992)
Procedure, shortened: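 Quantitative HTS: compounds tested from 0.7 nM up to 77 uM against 2 nM enzyme with 80 uM 4-MU alpha-D-galactopyranoside. The 20 min room-temperature reaction is stopped with 1M NaOH/1M glycine, pH 10.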

[8] = target: alpha-glucosidase (Oryza sativa, rice) (UniProt Q653V4); test: Counterscreen for Glucocerebrosidase Inhibitors: qHTS Assay for Rice alpha-Glucosidase at pH 5.0 (AID 997)
Procedure, shortened: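 Rice alpha-glucosidase (4 nM final) with 400 uM 4-methylumbelliferyl-alpha-D-glucopyranoside in citrate buffer pH 5.0, 20 min at room temperature, stopped at pH 10; fluorescence 365/440 nm, compounds 0.7 nM–77 uM, AC50 from Hill fits.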

[9] = target: Alpha-galactosidase (Coffea arabica) (UniProt Q42656); test: Counterscreen for Glucocerebrosidase Inhibitors: qHTS Assay for Coffee Bean alpha-Galactosidase at pH 5.9 (AID 998)
Procedure, shortened: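 Green coffee bean enzyme (2 nM final) was incubated with compounds (0.7 nM–77 uM) and 4-methylumbelliferyl alpha-D-galactopyranoside (80 uM) in citrate buffer pH 5.9, 20 min at room temperature. High-pH stop; fluorescence 365/440 nm; AC50 from Hill fits.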

[10] = Validation of Assay for Modulators of Lamin A Splicing (AID 1459; active = well fitted curve in the direction sought with a large enough effect in the signal ratio; the % refers to the signal ratio;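 also: cells exposed to compound for two days before reading; ratio rise marks activators and ratio drop marks inhibitors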)
Procedure, shortened: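 S3 HeLa cells stably expressing a lamin A-EGFP splicing minigene and DsRed2 were seeded at 600 cells/well in Opti-MEM with 2% FBS, pin-dosed, and incubated 48 hrs at 37 °C, 5% CO2. Laser-scanning cytometry (488 nm) gave GFP/RFP total intensity ratio.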

Measured: Potency

Chain of Alpha-galactosidase (Coffea arabica) (Q42656 whole entry, looked up): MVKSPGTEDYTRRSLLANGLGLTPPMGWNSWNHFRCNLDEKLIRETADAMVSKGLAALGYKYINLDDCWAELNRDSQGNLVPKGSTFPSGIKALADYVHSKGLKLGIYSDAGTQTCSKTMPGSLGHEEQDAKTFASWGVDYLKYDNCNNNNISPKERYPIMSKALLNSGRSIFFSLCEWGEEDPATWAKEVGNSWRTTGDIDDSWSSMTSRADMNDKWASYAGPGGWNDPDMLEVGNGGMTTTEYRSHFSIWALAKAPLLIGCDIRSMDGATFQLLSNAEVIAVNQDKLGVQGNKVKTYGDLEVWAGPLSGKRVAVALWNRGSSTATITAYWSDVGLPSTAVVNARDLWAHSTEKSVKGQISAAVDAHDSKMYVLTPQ
Chain of Alpha-galactosidase A (Homo sapiens) (P06280 whole entry, looked up): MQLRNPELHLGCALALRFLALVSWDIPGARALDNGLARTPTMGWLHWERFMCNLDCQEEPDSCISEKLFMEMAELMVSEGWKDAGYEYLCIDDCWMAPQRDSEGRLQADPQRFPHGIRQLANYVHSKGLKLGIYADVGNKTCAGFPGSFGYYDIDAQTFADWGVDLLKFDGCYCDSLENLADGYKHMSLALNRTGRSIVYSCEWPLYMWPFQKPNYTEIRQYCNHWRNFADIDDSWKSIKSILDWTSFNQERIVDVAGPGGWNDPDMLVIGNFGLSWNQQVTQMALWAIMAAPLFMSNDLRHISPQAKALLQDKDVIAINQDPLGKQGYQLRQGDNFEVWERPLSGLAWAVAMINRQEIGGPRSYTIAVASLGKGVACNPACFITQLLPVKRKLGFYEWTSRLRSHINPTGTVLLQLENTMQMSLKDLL

COc1ccc2c(c1OC)C(=O)OC2C1c2cc3c(cc2CCN1C)OCO3 (configuration not stated)
inactive: [1]

NNC(N)=O
inactive: [1]

CCOC(=O)c1ccccc1C(=O)OCC
inactive: [1] | [2] | [3] | [4] | [5] | [6]

[O]=[Cd]
inactive: [1] | [2] | [3] | [4] | [5] | [6]

CC(C)NP(=O)(NC(C)C)OP(=O)(NC(C)C)NC(C)C
inactive: [7] | [8] | [9] | [10]

S=C=S
inactive: [1] | [2] | [3] | [4] | [5] | [6]

CC(=O)NBr
inactive: [7] | [8] | [9] | [10]

O=[N+]([O-])c1cc(O)c(O)c([N+](=O)[O-])c1
inactive: [7] | [8] | [9] | [10]

C=CCN=C=S
inactive: [1] | [2] | [3] | [4] | [5] | [6]

NC(=O)c1cc(N2CC2)c([N+](=O)[O-])cc1[N+](=O)[O-]
inactive: [7] | [8] | [9] | [10]

ClC(Cl)(Cl)Cl
inactive: [1] | [2] | [3] | [4] | [5] | [6]

CN(N=O)c1ccc(O)c(O)c1
inactive: [7] | [8] | [9] | [10]

Clc1cc(I)cc(Cl)c1NC1=NCCN1
inactive: [7] | [8] | [9] | [10]

NNC(=O)c1ccc(O)cc1
inactive: [7] | [8] | [9] | [10]

c1ccc2cc(CC3=NCCN3)ccc2c1
inactive: [7] | [8] | [9] | [10]

O=[N+]([O-])c1ccccc1
inactive: [1] | [2] | [3] | [4] | [5] | [6]

c1ccc2c(N3CCNCC3)cccc2c1
inactive: [7] | [8] | [9] | [10]

ClC=C(Cl)Cl
inactive: [1] | [2] | [3] | [4] | [5] | [6]

NCCCP(=O)(O)O
inactive: [7] | [8] | [9] | [10]

COc1ccc2[nH]cc(CCN)c2c1
inactive: [7] | [8] | [9] | [10]

O=C(O)C(Cl)(Cl)Cl
inactive: [1] | [2] | [3] | [4] | [5] | [6]

NC(N)=NOCC[C@H](N)C(=O)O
inactive: [7] | [8] | [9] | [10]

COC1=CC(=O)O[C@@H](/C=C/c2ccccc2)C1
inactive: [1] | [2] | [3] | [4] | [5] | [6]

C[N+](C)(C)CC#CCN1CCCC1=O
inactive: [7] | [8] | [9] | [10]

CCCN(CCC)C1Cc2cc(OC)c(OC)cc2C1
inactive: [7] | [8] | [9] | [10]

Cc1sc2ccccc2c1CC1=NCCN1
inactive: [7] | [8] | [9] | [10]

CN1CCc2cccc(Cl)c2CC1
inactive: [7] | [8] | [9] | [10]

C[C@H]1CCC[C@H](O)CCCCCc2cc(O)cc(O)c2C(=O)O1
inactive: [1] | [2] | [3] | [4] | [5] | [6]

CP(=O)(O)C1=CCNCC1
inactive: [7] | [8] | [9] | [10]

OCc1cnc[nH]1
inactive: [7] | [8] | [9] | [10]

C[C@@H]1O[C@H](C[N+](C)(C)C)CS1
inactive: [7] | [8] | [9] | [10]

COc1ccc2[nH]c3c(c2c1)CCNC3
inactive: [7] | [8] | [9] | [10]
